# Screening data: PubChem, National Center for Advancing Translational Sciences (NCATS)
# Compounds with a hit are over-represented: about 6.5% of the library has one in this group of screens.
# MARV entry inh – qHTS for inhibitors of binding or entry into cells for Marburg Virus. Marburg virus pseudotyped entry inhibition, cell reporter. Potency, µM (series often up to 37.8 µM), without a hit: at the highest dose activity change, negative = inhibition, actives largely listed as inhibitors. 300,000 tested, 1.8% active; calls by dose curve; tested in HEK293 cells; note: potency is the fitted concentration of half-maximal effect
# Vaccinia mCherry – qHTS for Stage-Specific Inhibitors of Vaccinia Orthopoxvirus: mCherry Reporter Primary qHTS; Vaccinia virus mCherry reporter infection, fluorescence; Potency, µM (series often up to 36.5 µM), for the others: at the highest dose activity change, negative = inhibition, usual class: inhibitors; 310,000 tested, 0.63% active; AID 720579, 2013; calls by dose curve; tested in A549 cells; note: potency is the fitted concentration of half-maximal effect; nearly all actives have a fitted effect of over 35% in size
# Lassa entry inh – qHTS for Inhibitors of binding or entry into cells for Lassa Virus | Lassa virus pseudotype entry inhibition, cell reporter | Potency, µM (titrated, usually from 37.9 µM), for inactives: at the highest dose activity change, negative = inhibition, usual class: inhibitors | 300,000 tested, 1.2% active; calls by dose curve; tested in HEK293 cells; note: potency is the fitted concentration of half-maximal effect; nearly all actives have a fitted effect of over 50% in size
# HCMV antiviral – qHTS Assay for inhibitors of the human cytomegalovirus (HCMV). 410,000 tested, 4.5% active. HFF cells, HCMV-luciferase reporter, 72 h; stronger effect = lower value. AID 1259415, 2018. activity change, negative = inhibition, % at 57.5 µM; in the data active = activity change below about -60%; inconclusive = no clear call, values can overlap the other calls; inactive = above about -39%
#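 After 16 h attachment at 37C, HFF cells received test compound and HCMV-luciferase (1 PFU/cell); reporter luminescence read 72 h later, data normalized against buffer-only and known inhibitor Salinomycin.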
# VACV Venus inh – qHTS for Stage-Specific Inhibitors of Vaccinia Orthopoxvirus: Venus Reporter Primary qHTS | Potency, µM (series often up to 36.5 µM), for the others: at the top dose activity change, negative = inhibition, hits mostly inhibitors | AID 720580, 2013 | 330,000 tested, 0.46% active | Vaccinia virus Venus reporter expression, fluorescence; calls by dose curve; tested in A549 cells; note: potency is the fitted concentration of half-maximal effect; nearly all actives have a fitted effect of over 30% in size
# FMDV inh – High Throughput Screening for Foot and Mouth Disease Virus Antivirals. 410,000 tested, 1.2% active. Potency, µM (doses to about 57.9 µM), for inactives: at the highest dose activity change, negative = inhibition, hits mostly inhibitors. FMDV antiviral cell-based qHTS; calls by dose curve; tested in HEK293T cells; note: read-out not given here; potency is the fitted concentration of half-maximal effect; nearly all actives have a fitted effect of over 45% in size
# * = called active by the depositor; i = inactive; ? = inconclusive; / = no result given; [ ] = remark or other dose. % is set by controls: 0 for no effect and ±100 for the full control effect.
SMILES,MARV entry inh,Vaccinia mCherry,Lassa entry inh,HCMV antiviral,VACV Venus inh,FMDV inh
NC(=S)N/N=C/c1ccc(OC(=O)c2cccnc2)cc1,/,/,/,0,/,-6%
CCN(CC)CCNC(=O)c1ccc(-n2c(-c3ccccc3)cc3c2CCCC3)cc1,/,-17%,?,-35,-14%,-16%
CCOC(=O)N1CCc2c(sc(NCc3ccc(OC)c(OC)c3OC)c2C(=O)Nc2ccc(OC)cc2OC)C1,/,-15%,?,-80*,-3%,?
O=C(Cc1ccccc1)NCCSCc1ccco1,4%,-21%,0%,-13,0%,/
Cc1ccc(C)n1C1C(=O)N(Cc2ccc(C(C)C)cc2)c2c(F)cccc21 (stereo not drawn),/,/,/,-19,/,/
Cc1cccc(NC(=S)N(CCN2CCOCC2)Cc2cc3cc4c(cc3[nH]c2=O)OCO4)c1,-16%[46.1 µM],-14%,/,-21,-6%,-12%
COc1ccc(NC(=O)/C=C/c2c(Cl)nc3ccccn23)cc1,/,/,/,-62*,/,-3%
CCOc1ccccc1CNS(=O)(=O)c1ccc(-c2cnc(C3CC3)o2)cc1,/,?,?,-69*,?,?
CCC1CCCCN1S(=O)(=O)c1ccc2c(c1)CCN2C(=O)C1CCC1 (stereo not drawn),?,-25%,?,-28,-21%,?
Fc1ccc(N2CCN(c3ncnc4[nH]ncc34)CC2)cc1,/,7%,-1%[46.1 µM],-30,14%,-1%
CCOC(=O)c1cccc(NC(=O)CN2C(=O)CC(C)(C)Sc3ccccc32)c1,-18%[46.1 µM],-14%,/,32,-3%,-20%
Cc1ccc(S(=O)(=O)N2CCOCC2)cc1C(=O)Nc1ccc(N2CCCCCC2)cc1,?,?,?,-64*,-27%,-13%
CCCN(C(=O)CCl)C1=CCCCC1,4%[46.1 µM],-19%,?,-100*,-11%,?
NC1=NC[C@H](Cc2ccccc2)N1CCCCC1CCCCC1,/,?,/,-31,?,?
Cc1ccc(NC(=O)N(Cc2cccs2)Cc2cc3cc4c(cc3[nH]c2=O)OCO4)cc1,-25%,/,-4%,18,/,/
CC(C)(C)c1ccc(S(=O)(=O)/C=C\C#N)cc1,2.5µM*,/,/,/,/,40µM*
O=[N+]([O-])c1ccn(-c2nc(-c3ccccc3)cc(C(F)(F)F)n2)n1,-6%[46.1 µM],-8%,7%[46.1 µM],-15,17%,0%
COc1ccc(OC)c(CNC(=O)C2CCCN(S(=O)(=O)N3CCC(C)CC3)C2)c1 (stereo not drawn),/,/,/,-24,/,-17%
CC(C)n1cc(-c2nc(C(=O)NN)cs2)c(=O)n(Cc2ccccc2)c1=O,4%,-23%,-4%,-68*,-14%,-15%
Cc1cc(-c2nn(-c3ccccc3F)cc2CN2CCCC(CO)C2)c(C)s1 (stereo not drawn),5.6µM*,?,?,-86*,-17%,-5%
O=C(Nc1ccc([N+](=O)[O-])cc1)Nc1nc(-c2ccc(Cl)s2)cs1,?,?,?,-100*,5.6µM*,?
Cc1ccc(S(=O)(=O)c2nc(-c3ccco3)oc2SCc2ccccc2Cl)cc1,-29%[46.1 µM],-11%,-26%[46.1 µM],-10,-14%,21%
Cc1ncc2c(c1CNS(=O)(=O)N(C)C)CCN(C(=O)c1[nH]c3ccc(Cl)cc3c1C)C2,/,-14%,/,/,-12%,-21%
CO/N=C/C(=N\Nc1ccc(OC)cc1)C(=O)c1ccc(OC)cc1,?,/,11µM*,-37,-14%,-22%
Cc1nc2nc(NCc3ccc(Br)cc3)[nH]n2c(=O)c1Cc1ccccc1,7%[46.1 µM],-18%,0%[46.1 µM],7,3%,-11%
SMILES,MARV entry inh,Vaccinia mCherry,Lassa entry inh,HCMV antiviral,VACV Venus inh,FMDV inh
O=C(c1cc([N+](=O)[O-])cc([N+](=O)[O-])c1)N1CCCc2ccccc21,10µM*,-16%,12%,-24,-11%,-25%
Cc1ccc(OCCCC(=O)Nc2sc3c(c2C(N)=O)CCCC3)cc1,/,-5%,-6%[46.1 µM],2,13%,-14%
COc1ccc(CN(C(=O)Cc2c[nH]c3ccccc23)C(C(=O)NC2CCCCC2)c2ccc(C)o2)cc1 (stereo not drawn),7.3µM*,/,7.3µM*,?,/,38%
O=C(CCNS(=O)(=O)c1ccc2c(c1)CCN2C(=O)C1CC1)N1CCN(c2ccccc2F)CC1,/,-21%,-10%[46.1 µM],-14,-6%,0%
COc1ccc(NC(=O)C2Cc3c(-c4cccc(F)c4)ccnc3O2)cc1 (stereo not drawn),/,-24%,/,-81*,-14%,-15%
C=C1C(=O)[C@]23C[C@H]1CC[C@H]2[C@]1(C)[C@@H](OC(C)=O)CC[C@@](C)(C(=O)O)[C@H]1C[C@@H]3O,/,5µM*,/,-66*,?,0%
O=C(CSC1=NCCN1)Nc1cccc([N+](=O)[O-])c1,?,-21%,-9%,13,-17%,18µM*
CCOC(=O)c1cc(-c2ccccc2)n(CCC(=O)NCCc2ccccc2)c1C,/,-16%,11µM*,-35,0%,-10%
COC(=O)c1cn([C@@H]2C[C@@H](C(=O)N3CCCCCC3)N(Cc3cc4ccccc4s3)C2)nn1,/,-7%,/,/,-8%,2%
O=C(COC(=O)c1cccc2c1C(=O)c1ccccc1C2=O)NC1CCCCC1,?,-28%,?,?,?,?
Cc1ccc(-n2ncc3c2CCCC3NC(=O)CCCN2CCCC2=O)cc1C (stereo not drawn),-4%,-11%,-10%,-7,-10%,0%
COc1ccc(Br)cc1CNC(=O)CSc1cc(=O)n(C)c2ccccc12,?,3%,14%[46.1 µM],18,-4%,-9%
O=c1nc(N/N=C/c2c[nH]c3ccccc23)cn[nH]1,8.9µM*,-27%,?,0,-17%,8%
Cn1cc(CNC2CCN(c3cccc(NC(=O)c4cccnc4)c3)CC2)cn1,/,-9%,/,/,-2%,-8%
CCOc1ccc(NC(=S)N(CCc2c(C)[nH]c3ccc(C)cc23)Cc2ccncc2)cc1,2.3µM*,-7%,-9%,-29,-15%,4%
CCCn1c(SCC(=O)Nc2cccc(S(=O)(=O)NC3=NCCCCC3)c2)nc2ccccc2c1=O,?,-13%,-23%,-30,-22%,32µM*
O=C(Nc1ccc(Nc2ccccc2)cc1)Nc1ccccc1Cl,/,/,/,?,/,19%
CCC1(C2CCN(C(=O)c3ccccc3Cl)CC2)NC(=O)N(CCc2scnc2C)C1=O (stereo not drawn),/,i,/,/,-14%,9%
BrC(=C\c1ccccc1)/C=N/n1cnnc1,/,?,/,-99*,?,?
CC(=O)Nc1nonc1-c1nnc(SCc2ccccc2Cl)n1C,10%[46.1 µM],-8%,-3%[46.1 µM],22,-14%,0%
COc1ccc(CCN(Cc2cc3ccc(C)cc3n3nnnc23)C(C)=O)cc1OC,3%[46.1 µM],0%,-19%,-100*,-14%,-18%
